# Screening results from PubChem.
# ALOX12 inh: inhibitors of human 12S-lipoxygenase ALOX12; P18054; purified 12hLO, xylenol orange hydroperoxide absorbance; Potency, µM (doses to about 108 µM), inactives show at the highest dose activity change, negative = inhibition, most hits filed as inhibitors; actives 1.1% (n = 580,000); AID 1671190; note: potency is the fitted concentration of half-maximal effect
# Target sequence (P18054 whole entry, looked up): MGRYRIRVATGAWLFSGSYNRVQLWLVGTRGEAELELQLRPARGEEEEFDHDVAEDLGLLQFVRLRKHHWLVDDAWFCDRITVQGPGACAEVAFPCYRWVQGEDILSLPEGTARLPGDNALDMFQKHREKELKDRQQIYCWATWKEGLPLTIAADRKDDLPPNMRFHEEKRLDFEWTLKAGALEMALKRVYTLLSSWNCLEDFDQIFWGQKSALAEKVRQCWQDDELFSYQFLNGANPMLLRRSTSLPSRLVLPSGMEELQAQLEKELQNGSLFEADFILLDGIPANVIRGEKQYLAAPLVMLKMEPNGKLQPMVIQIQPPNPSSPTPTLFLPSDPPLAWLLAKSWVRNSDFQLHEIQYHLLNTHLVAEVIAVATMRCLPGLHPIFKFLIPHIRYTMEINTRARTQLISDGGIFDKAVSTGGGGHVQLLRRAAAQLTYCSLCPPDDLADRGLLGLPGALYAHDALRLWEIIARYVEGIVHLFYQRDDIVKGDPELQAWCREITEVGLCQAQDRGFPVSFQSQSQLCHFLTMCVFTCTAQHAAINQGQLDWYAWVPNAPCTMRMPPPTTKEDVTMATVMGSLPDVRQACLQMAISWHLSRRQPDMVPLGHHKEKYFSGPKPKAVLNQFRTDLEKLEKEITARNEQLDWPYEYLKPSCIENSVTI
#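 Hydroperoxide product was detected by ferrous iron/xylenol orange as the 573 to 405 nm absorbance ratio. Arachidonic acid at 40 uM (final) was turned over for 30 min at room temperature by 150 nM human 12hLO, pH 7.0 Hepes buffer, after 15 min compound preincubation.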
# TDP1 cell noCPT: qHTS for Inhibitors of human tyrosyl-DNA phosphodiesterase 1 (TDP1): qHTS in cells in absence of CPT. DT40 Tdp1-/- hTDP1 cells, no CPT, ATP luminescence, 48 h. Potency, µM (series often up to 46.2 µM), inactives show at the highest dose activity change, negative = growth inhibition, hits mostly inhibitors. actives 15% (n = 420,000); note: potency is the fitted concentration of half-maximal effect; nearly all actives have a fitted effect of over 55% in size
#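 Cells were dispensed at 400 per well, compounds added by pin tool, plates incubated ≥48 hr at 37 °C, then CellTiter-Glo added for 30 min at room temperature before luminescence reading. Line: DT40 Tdp1-/- complemented with hTDP1; camptothecin omitted.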
# IL-1B inflam inh: inhibitors of inflammasome signaling (IL-1 beta secretion) | THP-1 LPS/ATP IL-1B secretion, AlphaLISA, 16 h; stronger effect = lower value | activity change, % at 57.5 µM | actives 4.7% (n = 360,000); in the data active = activity change below about -50%; inconclusive = mostly about -30% to -49%
#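 Secreted IL-1B measured by AlphaLISA bead assay after 16 h compound exposure of THP-1 cells; compounds (final up to 57.5 uM) added 1 h before LPS (250 ng/mL) and ATP (1.25 mM) stimulation; lower signal means less secretion.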
# HT1080NT lethal: kills 2HG-producing HT-1080-NT fibrosarcoma cells; Potency, µM (highest dose often 46.1 µM), without a hit: top-dose activity, negative = less viability, most hits filed as cytotoxic; actives 1.6% (n = 360,000); HT-1080-NT fibrosarcoma viability, CellTiter-Glo ATP luminescence, 48 h;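 note: NT is the 2HG producing partner of a matched IDH1 knockdown line; potency is the fitted concentration of half-maximal effect; 0% = DMSO-treated cells and -100% = media-only wells without cells; nearly all actives have a fitted effect of over 55% in size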
#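 750 cells/well, RPMI + 5% FBS; 2 h settle, compound pin-transfer, 48 h at 37 degrees C. CellTiter-Glo 10 min RT, luminescence. Normalized to DMSO and media-only wells.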
# HT1080 IDH1KD tx: toxicity to HT-1080 IDH1 knockdown cells (counter line) | HT-1080 IDH1 knockdown viability, ATP luminescence, 48 h | actives 2% (n = 360,000) | Potency, µM (titrated, usually from 46.1 µM), for inactives: at the top dose activity, negative = toxicity, actives largely listed as cytotoxic;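 note: potency is the fitted concentration of half-maximal effect; 0% = DMSO wells and -100% = cell-free medium wells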
#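 % activity derives from luminescence (CellTiter-Glo), normalised to DMSO and no-cell wells. HT-1080-IDH1KD cells, 750/well, had 48 h compound exposure at 37 °C.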
# TDP1 cell CPT: growth inhibition of DT40 Tdp1-/-;hTDP1 cells with camptothecin (screen for TDP1 inhibitors); AID 686979; chicken DT40 Tdp1-/-;hTDP1 cells + 20 nM CPT, ATP luminescence, 48 h; actives 12% (n = 420,000); Potency, µM (titrated, usually from 46.2 µM), for inactives: top-dose activity change, negative = growth inhibition, hits mostly inhibitors; note: potency is the fitted concentration of half-maximal effect; nearly all actives have a fitted effect of over 55% in size
#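 Cell growth measured by CellTiter-Glo luminescence after a minimum 48 h, 37 C compound exposure with 20 nM CPT in Tdp1-knockout DT40 cells stably expressing hTDP1, seeded 400/well; qHTS titration format.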
# The depositor's hits bear a star; ? = inconclusive; nt = no result given; [ ] = another dose, or the depositor's remark. This is one part of a sample in which hits are shown more often than they occur. Unless noted, calls come from the whole dose curve; as a rule, active = well fitted curve in the direction sought with a large enough effect; inconclusive = small, poorly fitted or top-dose-only effect, or another doubt; inactive = no such curve, though single readings can be large; an effect the other way counts as inactive or inconclusive. Unless noted, % is set by controls: 0 for no effect and ±100 for the full control effect.
SMILES,ALOX12 inh,TDP1 cell noCPT,IL-1B inflam inh,HT1080NT lethal,HT1080 IDH1KD tx,TDP1 cell CPT
Cc1[nH]c(=O)[nH]c(=O)c1S(=O)(=O)Nc1ccccc1Cl,25.3%,nt,nt,nt,nt,nt
CCOc1ccccc1C(=O)N(C)C1CCc2nn(CC3CC3)c(=O)n2CC1 (stereo not drawn),42.2%,nt,nt,nt,nt,nt
COc1ccc(-c2cn(Cc3ccc4ccccc4c3)nn2)cc1,-8.5%,-17.1%,17.4,20.3%,-0.2%,?
COC(=O)c1ccc(/C=N/Nc2nc(C)c(C)s2)cc1,0.0%,?,nt,0.1%,0.7%,-25.9%
Cc1ccc(NC(=O)CN2CCN(S(=O)(=O)c3ccc(F)cc3)CC2)cc1C,-5.7%,-28.3%,-12.5,-0.6%,-12.0%,?
O=C(NCC1CCN(Cc2ccccc2Cl)CC1)c1cc2ccc3cccnc3c2[nH]1,5.6%,16.4µM*,nt,nt,nt,?
COc1cccc(C2C=C(c3ccc(C)cc3)Nc3c(C(=O)Nc4ccc(F)cc4)cnn32)c1OC (stereo not drawn),-28.9%,18.4µM*,nt,nt,nt,?
Cc1ccc(C)c(COC(=O)c2cc(S(=O)(=O)N3CCCCC3)ccc2N2CCOCC2)c1,-23.3%,13µM*,-9.5,-0.9%,2.6%,?
CCc1cc2ccc(C)cc2nc1SCC(=O)c1ccc(NC(C)=O)cc1,0.0%,-22.1%,-61.1*,?,-1.8%,-22.1%
CCCCN1C(N)=NC[C@@H]1c1ccccc1,-3.3%,13µM*,-12.4,-2.4%,-6.4%,16.4µM*
Cc1ccc(C(=O)Nc2ccc(C)c(S(=O)(=O)Nc3ccccc3Cl)c2)s1,-20.3%,?,-62.0*,-20.9%,?,?
COc1ccc(Cn2c(Oc3ccc(C)cc3)nc3c2c(=O)n(C)c(=O)n3C)cc1,9.5%,nt,nt,nt,nt,nt
C[C@H]1[C@@H](NC(=O)Nc2ccc(C#N)cc2)CC[C@@]23CCCN2C(=O)CCC[C@@H]13,5.5%,nt,nt,nt,nt,nt
CN(C)c1ccc(-c2ccc3ncnc(N(C)Cc4ccco4)c3c2)cc1,-6.3%,2.59µM*,nt,nt,nt,4.11µM*
Cc1ccc(-c2cnc(CCC(=O)NCC(c3cccc(F)c3)N(C)C)o2)cc1 (stereo not drawn),-7.6%,nt,nt,nt,nt,nt
Cc1ccc(-n2ncc(C(=O)NCc3ccccc3C)c2-n2cccc2)cc1,-16.5%,23.1µM*,nt,nt,nt,?
O=S(=O)(c1ccccc1)N1CCN(Cc2nnc(-c3ccccc3)o2)CC1,1.7%,?,-1.6,3.9%,9.4%,-20.4%
Cc1cc(C)cc(NC(=O)C(Nc2ccccc2)c2ccccc2)c1 (stereo not drawn),-5.0%,-27.4%,-1.3,-8.5%,-11.5%,18.4µM*
Cc1cccc(C(=O)Nc2ccc(NC(=O)c3cccc(C)c3)cc2)c1,1.5%,-22.4%,-4.0,1.5%,-3.3%,-7.6%
C=C(Cl)CN1CCN(Cc2ccccn2)CC1,-2.6%,nt,nt,nt,nt,nt
CC/C(=N\Nc1ccccc1[N+](=O)[O-])c1ccc(O)cc1,?,-10.0%,-22.7,?,20.6µM*,-19.8%
CSc1cccc(Nc2cc(C(=O)NCCCN(C)c3ccccc3)c3ccccc3n2)c1,?,13µM*,nt,nt,nt,14.6µM*
C=C1CCC[C@]2(C)C[C@H]3OC(=O)C(CN(C)CC(OC)OC)[C@H]3CC12 (stereo partly drawn),0.0%,?,-91.6*,-2.0%,?,?
O=C1c2cc([N+](=O)[O-])ccc2-c2cc(Br)c(N=C(NO)C(F)(F)F)cc21,-17.2%,?,-100.9*,-17.2%,-19.4%,-7.3%
CCCC(=O)OCCNc1cc(Sc2nc3ccccc3[nH]2)c2nonc2c1[N+](=O)[O-],?,3.26µM*,-103.9*,20.6µM*,?,2.31µM*
SMILES,ALOX12 inh,TDP1 cell noCPT,IL-1B inflam inh,HT1080NT lethal,HT1080 IDH1KD tx,TDP1 cell CPT
Cc1ccc2[nH]c(=O)c(CN(Cc3cccs3)Cc3nnnn3CC3CCCO3)cc2c1 (stereo not drawn),-24.3%,17.8µM*,?,?,-4.5%,?
Cc1cccc(-n2c(O)c(C=Nc3cccc(O)c3)c3ccccc3c2=O)n1,?,?,-14.0,-6.1%,-3.1%,20.6µM*
COc1cccc(NC(=O)CN2CCN(c3nc(-c4ccco4)c4c(c3C#N)CCC4)CC2)c1,32.2%,nt,nt,nt,nt,nt
O=C(Nc1ccc2[nH]c(=O)[nH]c2c1)c1nn(-c2ccc(F)cc2)c2c1CCCC2,-3.6%,nt,nt,nt,nt,nt
CC(=O)Nc1ccc(CN2CCCC(CCC(=O)NCc3ccccc3F)C2)cc1 (stereo not drawn),-1.0%,2.5%,-14.2,0.3%,1.1%,4.5%
CSc1cc(-c2ccc(Cl)cc2)c(C(=O)NC(C)C)s1,46.8%,11.6µM*,-13.9,18.4%,10.0%,9.2µM*
O=C(CNc1ccc(OC(F)(F)F)cc1)N1CCNC1=O,17.2%,nt,nt,nt,nt,nt
CCOc1ccc(C(=O)COC(=O)c2cc(C)nc3ccccc23)cc1,3.3%,nt,nt,nt,nt,nt
COc1ccc(C(=O)/C=C2/c3ccccc3CC(C)(C)N2C)cc1,4.6%,5.17µM*,7.3,6.31µM*,6.31µM*,5.17µM*
CCCNC(=O)N(C1CCOCC1)C1CCN(S(=O)(=O)c2cc(F)ccc2C)CC1,29.7%,nt,nt,nt,nt,nt
CSc1ccc(CN2CCC2(C)C(=O)NCc2cccs2)cc1 (stereo not drawn),-3.2%,?,0.0,15.1%,-15.4%,?
CN(C)C(=O)C1CN(C(=O)c2ccccc2Br)CC12CCOCC2 (stereo not drawn),24.6%,nt,nt,nt,nt,nt
COc1ccc(NC(=O)CSc2nnc(NC(=O)c3ccccc3C(=O)O)s2)cc1,?,?,-10.5,-7.3%,-5.6%,25.9µM*
Cc1ccc(NC(=O)CN2CCN(S(=O)(=O)c3ccc(C(C)C)cc3)CC2)cc1F,?,?,nt,nt,nt,20.6µM*
O=C1Nc2cc(C(=O)NCCCN3CCCC3)ccc2S/C1=C/c1cccc(Cl)c1,?,?,-4.0,-29.6%,?,6.51µM*
CC(NC(=O)c1nn(C)c(=O)c2ccccc12)c1ccc(-c2ccccc2)cc1 (stereo not drawn),0.0%,nt,nt,nt,nt,nt
Cc1ccc(NC(=S)NC(=O)C2CCCC2)cc1C,?,?,5.7,3.6%,-0.6%,?
CC1=C(C(=O)OCCOC(C)C)C(c2cc3c(cc2Br)OCO3)CC(=O)N1 (stereo not drawn),-2.3%,?,27.3,3.2%,5.6%,16.4µM*
O=C(NCCc1ccccc1)c1cccc2c(-c3ccc(F)c(F)c3)coc12,-15.0%,-43.5%,-10.5,-3.4%,-9.9%,-44.5%
